# From PubChem BioAssay AID1619 (SRMLSC, 2009)
# About 830 (0.38%) of roughly 220,000 compounds were called active.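 The calls were made as follows: active = compound inhibiting the enzyme by more than half at any dose during confirmatory dose-response retesting; inconclusive = strong single-dose inhibitors picked by rank but not retested; inactive = the rest.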 A selection follows. Results with a measured potency or affinity are listed apart.
# Biological target: Leucine aminopeptidase (Plasmodium falciparum (isolate 3D7)) (UniProt Q8IL11)
# Sequence (Q8IL11 whole entry, looked up): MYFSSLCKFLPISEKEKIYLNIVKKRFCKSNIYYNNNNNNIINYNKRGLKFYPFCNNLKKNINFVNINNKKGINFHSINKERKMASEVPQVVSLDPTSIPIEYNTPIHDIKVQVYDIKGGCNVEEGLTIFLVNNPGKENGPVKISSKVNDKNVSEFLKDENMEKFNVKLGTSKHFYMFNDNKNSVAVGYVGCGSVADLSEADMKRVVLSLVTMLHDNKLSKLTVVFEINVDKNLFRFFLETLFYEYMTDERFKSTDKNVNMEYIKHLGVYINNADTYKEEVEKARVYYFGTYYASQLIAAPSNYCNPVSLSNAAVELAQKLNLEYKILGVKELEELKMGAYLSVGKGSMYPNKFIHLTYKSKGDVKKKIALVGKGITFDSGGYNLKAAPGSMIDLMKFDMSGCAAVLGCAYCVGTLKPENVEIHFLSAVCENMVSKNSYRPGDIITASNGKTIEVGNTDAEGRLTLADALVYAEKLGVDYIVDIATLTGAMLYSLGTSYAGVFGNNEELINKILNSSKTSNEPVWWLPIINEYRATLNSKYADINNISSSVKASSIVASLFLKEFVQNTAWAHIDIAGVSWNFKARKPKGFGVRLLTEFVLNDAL
# Assay: P. falciparum M17LAP inhibitors, primary screen, biochemical, fluorogenic H-Leu-NHMec substrate, 1536-well (AID 1619);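 also: plate controls were full reaction with DMSO carrier for no effect and no enzyme background for full effect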
# Conditions: recombinant M17LAP, H-Leu-NHMec fluorogenic kinetic assay; at 30 µM; active compounds read high
row,Compound,inhibition
1,CC1=C(C(=O)OC(C)C)C(c2cn(-c3ccccc3)nc2-c2cccs2)NC(=O)N1 (centres undefined),2.02% (inactive)
2,COc1ccccc1C(=O)N1CCN(Cc2nc3cc([N+](=O)[O-])ccc3n2C)CC1,6.22% (inactive)
3,Cc1cc(S(=O)(=O)Nc2cccc(Cl)c2)c(C)s1,4.03% (inactive)
4,COc1cccc(NS(=O)(=O)c2cc(C)sc2C)c1,11.3% (inactive)
5,CC(=O)Nc1ccc(C2=NN(C)C(=NCc3ccccc3)SC2)cc1,-2.31% (inactive)
6,N=c1n(Cc2ccc(Cl)cc2)c2ccccc2n1CC(O)COc1ccccc1 (centres undefined),6.49% (inactive)
7,Cc1c(Cl)cccc1NS(=O)(=O)c1ccc2c(c1)C1C=CCC1C(c1ccc(C(=O)O)cc1)N2 (centres undefined),47.6% (inactive)
8,COc1ccc(C(=O)N/N=C(\C)c2ccc3c(c2)C2C=CCC2C(c2ccccc2)N3)cc1 (centres undefined),20.2% (inactive)
9,COc1ccc(N2C(=O)C3CCCN3C2c2ccc(C)cc2)cc1Cl (centres undefined),-8.88% (inactive)
10,CSCCC(NS(=O)(=O)c1ccc(Cl)c(Cl)c1)C(=O)O (centres undefined),-4.93% (inactive)
11,CSCCC(NS(=O)(=O)c1ccc2ccccc2c1)C(=O)O (centres undefined),12.2% (inactive)
12,O=C(NCCn1cc(SCc2ccc(F)cc2)c2ccccc21)c1ccccc1F,12.4% (inactive)
13,COC(=O)c1cccc(Cn2c(Cl)c(/C=N/NC(=O)c3ccccc3Cl)sc2=O)c1,13.4% (inactive)
14,COc1ccc(C(=O)N/N=C/c2sc(=O)n(Cc3cccc(C(=O)O)c3)c2Cl)cc1,43.6% (inactive)
15,O=C(O)c1cccc(Cn2c(Cl)c(/C=N/NC(=O)c3cccc(O)c3)sc2=O)c1,34% (inactive)
16,O=C(O)c1cccc(Cn2c(Cl)c(/C=N/NC(=O)c3ccccc3O)sc2=O)c1,35.2% (inactive)
17,O=C(O)c1cccc(Cn2c(Cl)c(/C=N/NC(=O)c3cc4ccccc4cc3O)sc2=O)c1,-0.68% (inactive)
18,O=C(O)c1cccc(Cn2c(Cl)c(/C=N/NC(=O)c3ccc(O)cc3)sc2=O)c1,53.6% (inactive)
19,COC(=O)/C(=N/Nc1cccc(C)c1)N1CCCc2ccccc21,1.03% (inactive)
20,Oc1ccc(CCc2n[nH]c(=S)n2-c2ccc(F)cc2)cc1,-8.27% (inactive)

row,Compound,inhibition
1,COc1ccc(N2C(=O)CC(Sc3n[nH]c(-c4ccccc4)n3)C2=O)cc1 (centres undefined),16.4% (inactive)
2,CCOc1ccccc1N1C(=O)CC(Sc2ncccc2C(=O)O)C1=O (centres undefined),17.5% (inactive)
3,COc1ccc(N2C(=O)CC(Sc3n[nH]c(-c4ccc(C)cc4)n3)C2=O)cc1 (centres undefined),51.7% (inactive)
4,CCOC(=O)CN1C(=O)C(Sc2n[nH]c(-c3ccccc3)n2)CCc2ccccc21 (centres undefined),16.8% (inactive)
5,COc1cc2ncnc(NCc3ccccc3)c2cc1OC,14.9% (inactive)
6,O=S(=O)(c1cccs1)N1CN(Cc2ccccc2)c2nc3ccccc3nc21,-4.62% (inactive)
7,CCC(=O)NCc1csc(-c2cccs2)n1,-3.47% (inactive)
8,O=C(Nc1cc(N2CCOCC2)ncn1)NC1(C(F)(F)F)Oc2ccccc2O1,5.1% (inactive)
9,O=C(NCCN1CCOCC1)NC1(C(F)(F)F)Oc2ccc(Cl)cc2O1 (centres undefined),28.4% (inactive)
10,Cn1nc(C(F)(F)F)c(-c2ccc(F)cc2)c1NC(=O)c1cccnc1,-2.14% (inactive)
11,COc1ccc(/C=C2\NC(=O)C(C=NCc3ccccc3)=C2O)cc1,0.26% (inactive)
12,COc1ccc(-c2nnc(SCC(=O)NCCc3ccccc3)o2)cc1,-10.2% (inactive)
13,Cn1cnnc1SCC(=O)OCN1C(=O)c2ccccc2C1=O,3.47% (inactive)
14,Cc1cc(C)nc(SCC(=O)OCN2C(=O)c3ccccc3C2=O)n1,8.29% (inactive)
15,CC(=O)Nc1ccc(NC(=O)CSc2ccc(C)cc2)cc1,-3.31% (inactive)
16,CCCn1c(SCC(=O)c2ccc(CC)cc2)n[nH]c1=O,26.6% (inactive)
17,Cc1ccc(C(=O)CSc2nnc(C)s2)cc1,-0.76% (inactive)
18,Cc1ccc(NC(=O)CSc2nnc(CCC(=O)O)c(=O)[nH]2)cc1,13.7% (inactive)
19,Cc1ccc(C(=O)CSc2nc(C)cc(=O)[nH]2)cc1,9.23% (inactive)
20,CCc1ccc(C(=O)CSc2nc3ccccc3c(=O)[nH]2)cc1,-2.74% (inactive)

row,Compound,inhibition
1,CCOC(=O)C[N+](C)(C)CCOC1CC2CCC1(C)C2(C)C (centres undefined),3.08% (inactive)
2,O=C(c1cnn2c(C(F)(F)F)cc(-c3ccc4c(c3)OCO4)nc12)N1CCCCC1,6.7% (inactive)
3,O=C(NCCC1=CCCCC1)C1CCN(C(=O)Cc2ccccc2)CC1,6.09% (inactive)
4,O=C(CSc1n[nH]c(-c2cccs2)n1)N1CCCc2ccccc21,1.29% (inactive)
5,Fc1ccc(CNc2nc3ccccc3n3cnnc23)cc1,-2.38% (inactive)
6,CCOC(=O)C1CN(S(=O)(=O)c2ccccc2)CCN1S(=O)(=O)c1ccccc1 (centres undefined),-13.2% (inactive)
7,CCCCCn1c(CNC(=O)COC)nc2ccccc21,-1.06% (inactive)
8,CN(CC(=O)Nc1ccc(N2CCOCC2)cc1)CC(=O)Nc1cccc(C#N)c1,17.1% (inactive)
9,CC(C)Oc1ccc(C(CC(=O)O)NC(=O)C2CCCCC2)cc1 (centres undefined),4.14% (inactive)
10,Cc1nc(SCC(=O)c2ccc(F)cc2)n[nH]1,19.2% (inactive)
11,CC(C)Oc1ccc(C(CC(=O)O)NC(=O)C(Sc2ccccc2)c2ccccc2)cc1 (centres undefined),19.5% (inactive)
12,Cc1ccc(C(=O)CSc2n[nH]c(C)n2)cc1,46.4% (inactive)
13,CC(C)(C)c1ccc(C(=O)CSc2n[nH]c(=O)[nH]c2=O)cc1,-4.96% (inactive)
14,CC(C)(C)c1ccc(C(=O)CSc2nc3ccccc3c(=O)[nH]2)cc1,9.78% (inactive)
15,O=C(CCC(=O)Nc1ccccc1)NNC(=O)c1ccccc1Cl,-1.79% (inactive)
16,CCCN1Cc2cccc(C(=O)Nc3ccc(C)cc3)c2C1=O,-1.02% (inactive)
17,COCCNC(=S)N1CCC(Cc2ccccc2)CC1,1.83% (inactive)
18,CC(=O)Nc1ccc(Sc2ccccc2C(=O)O)cc1,6.89% (inactive)
19,CCOC(=O)C1CCCN(C(=O)c2cc(Nc3ccc(OC)cc3OC)nc3ccccc23)C1 (centres undefined),-1.02% (inactive)
